This is part of a sample that, as a whole, favours compounds with a hit. Of some 83,000 tested, about 20% had one in any assay.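 Step 1: grow cells in 96-well plates. Step 2: add test compound at a single concentration. Step 3: incubate 48 h. Step 4: record percent growth.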 Values without a mark were called inactive. Calls of active or inactive are those of the source. The calls were made as follows: active = growth percent below 10; inactive = the rest.
Columns and labels:
Test in all cases: NCI-60 one-dose screen, 48 h (100 = growth as untreated, 0 = no growth, -100 = all killed)
NCI-H522 lung = settings: 10 µM unless noted
A549/ATCC NSCLC = settings: 10 µM unless noted
COLO 205 colon = settings: 10 µM
HT29 colon = settings: 10 µM unless noted
SNB-75 CNS = settings: 10 µM unless noted
EKVX NSCLC = settings: 10 µM unless noted
SN12C renal = settings: 10 µM unless noted
CAKI-1 renal = settings: 10 µM unless noted
SR leukemia = settings: 10 µM
OVCAR-4 ovarian = settings: 10 µM unless noted
SK-OV-3 ovarian = settings: 10 µM unless noted
HS 578T breast = settings: 10 µM unless noted
BT-549 breast = settings: 10 µM
HCT-116 colon = settings: 10 µM unless noted
PC-3 prostate = settings: 10 µM unless noted
TK-10 renal = settings: 10 µM unless noted
A498 renal = settings: 10 µM unless noted
RPMI-8226 leukemia = settings: 10 µM unless noted

Compound	growth (NCI-H522 lung)	growth (A549/ATCC NSCLC)	growth (COLO 205 colon)	growth (HT29 colon)	growth (SNB-75 CNS) [%]	growth (EKVX NSCLC) [%]	growth (SN12C renal)	growth (CAKI-1 renal)	growth (SR leukemia) [%]	growth (OVCAR-4 ovarian) [%]	growth (SK-OV-3 ovarian)	growth (HS 578T breast)	growth (BT-549 breast)	growth (HCT-116 colon)	growth (PC-3 prostate)	growth (TK-10 renal) [%]	growth (A498 renal)	growth (RPMI-8226 leukemia)
COc1ccc(C2=NN(c3ccccc3)C(c3sc(N(CCCl)CCCl)nc3Cl)C2)cc1 (stereo not given)	71%	85.6%	92.1%	72.6%	74.2	86	90.5%	69.4%	86.1	91.9	75.9%	80.9%	108%	67%				
O=CC(Br)C(Br)c1ccccc1 (stereo not given)	98%	97.6%	123%	71.4%	92.6		86.7%	92.9%	16.1	104	109%	97.2%	99.7%		94.7%	106	102%	89%
ClCCN(CCCl)c1nc(Cl)c(C2CC(c3ccccc3)=NN2c2ccccc2)s1 (stereo not given)	75.1%	88.9%	95.3%	82.5%		89.5	90.4%	81.4%	88.4	87.1	82.9%	87.4%	99.3%	78.3%	75.8%		103%	
Nc1cccc(CC(=O)Nc2ccc(S(=O)(=O)F)cc2)c1	84.8%	96.5%	95.8%		71.8	104	100%		96.7		92.4%	99.1%	97%	96.9%	82.2%	107		
ClCCN(CCCl)c1ccc(C=NCCc2c[nH]c3ccccc23)cc1	92.4%	88.6%	106%	85.1%	82.5	106	62.7%		31.9		81%	89.8%	81.9%	79%	57%	88	1.98% (active)	85.6%
O=C1NC(=O)C(Cc2ccccc2)(Cc2ccccc2)C(=O)N1	97.8%	104%	125%	104%	89.3	109	104%		99.6		89.2%	109%	118%	107%	105%	99.5	104%	96.4%
Cc1ccc(C[As+](c2ccccc2)(c2ccccc2)c2ccccc2)cc1	-22% (active)	7.2% (active)	-55.7% (active)	-3.93% (active)	15.1		3.83% (active)	60.1%		23.6	-4.76% (active)	21%	-4.76% (active)	2.52% (active)	7.95% (active)		-11% (active)	-8.65% (active)
O=C(NCCNC(=O)c1ccc([As](O)O)cc1)c1ccc([As](O)O)cc1	103%	109%	100%	112%	87.5	103	113%	98.3%	101	105		91.7%	111%	101%	94.6%			114%
CCOC(=O)c1cnc(SCc2ccc(Cl)c(Cl)c2)nc1N1CC1	36.7%	50%	67.8%	31.2%	43.1	69.7	58.4%	31.1%	24.1	53.6	74.6%	59.3%	52.6%	23.5%	51.2%	71.9	44.3%	59.7%
Cc1ccc(C(=O)C2CN(C)CCC2(O)c2ccc(C)cc2)cc1 (stereo not given)	111%	104%	131%	113%	96	111		93.7%	101	106	122%	97%		107%	108%	108	94%	99.9%
S=P(NC1CCCCC1)(N1CC1)N1CC1	106%	101%	179%	101%	93.2	102	98.1%	95.1%	104	100						116	96.2%	76.7%
CC(N)Cc1ccc(O)cc1 (stereo not given)	105%	103%	128%	98.4%		107	105%	103%	55.4		105%	103%	126%	100%	98.8%	98.3		98.3%
C[C@]12CC[C@@H]3C4=C(CC[C@H]3[C@@H]1CC[C@@H]2O)CC(=O)CC4	90.8%	98.4%	117%		101	72	99.5%		97.5	111	114%	5.03% (active)	122%	102%	103%	113	90.6%	91.8%
CC1(C)N=C(N)N=C(N)N1c1ccc(OCCCCOc2ccc(S(=O)(=O)F)cc2)c(Cl)c1	5.92% (active)	11.2%	20.4%	8.74% (active)	38.3		17.4%	44.5%		57	43.3%	60.3%	28.8%	11.2%	5.85% (active)			7.96% (active)
CO[C@@H]1[C@H](OC(=O)NC(=O)CCl)CC[C@]2(CO2)[C@H]1[C@@]1(C)O[C@@H]1CC=C(C)C	10.3%	59.1%	57.4%	58.1%	41.7	91.7	72.3%	67.2%	21.5		93.7%	61.2%	61.2%		20.2%	92.6	103%	45.4%
CC1(C)N=C(N)N=C(N)N1c1ccc(CCC(=O)Nc2cccc(S(=O)(=O)F)c2)cc1	91.1%	44.6%	93.4%		59.5	56.8	46.5%	-5.98% (active)	35.6		101%	121%	84.9%	41.3%	24.5%	98.9		
CC(=O)C1C(=O)N(C)C(=O)N(C)C1=O	105%	96.1%	114%	102%	92.1			102%	96.5	105	115%	107%		106%	94.9%	109	83.2%	99.7%
CC(=O)N1N=C(c2ccccc2)CC1c1sc(N(CCCl)CCCl)nc1Cl (stereo not given)	72.2%	86.3%	99.5%	93.9%	83.1	90.9	86.6%	80.2%	86.4	101	89.4%		92.8%	92.5%	88.1%	108	97.5%	
Cc1ccccc1O	99%	100%	105%	110%		111	105%	96.2%	128		97.5%	132%		103%	96.4%	115	129%	108%
O=S(=O)(c1ccc(Cl)cc1)C(Cl)(Cl)Cl	11%	56.6%	48%	12.2%	39.6	40.6	58.3%	-6.81% (active)	15.1	61.6	84.9%	55.8%		42.2%	49.1%	50.6	56.4%	18%

Reference: PubChem BioAssay (NCI)
